In the library only some 13% were active in any assay of this set; here they are far more common.
USP2a inhib – USP2a (human) protease inhibition | Potency, µM (titrated, usually from 38.3 µM), without a hit: at the highest dose activity change, negative = inhibition, actives largely listed as inhibitors | USP2a enzymatic assay, qHTS inhibition | 60,000 compounds, 0.1% hits | O75604; also: potency is read from the fitted curve at half-maximal effect; nearly all actives have a fitted effect of over 60% in size
Target sequence (O75604 whole entry, looked up): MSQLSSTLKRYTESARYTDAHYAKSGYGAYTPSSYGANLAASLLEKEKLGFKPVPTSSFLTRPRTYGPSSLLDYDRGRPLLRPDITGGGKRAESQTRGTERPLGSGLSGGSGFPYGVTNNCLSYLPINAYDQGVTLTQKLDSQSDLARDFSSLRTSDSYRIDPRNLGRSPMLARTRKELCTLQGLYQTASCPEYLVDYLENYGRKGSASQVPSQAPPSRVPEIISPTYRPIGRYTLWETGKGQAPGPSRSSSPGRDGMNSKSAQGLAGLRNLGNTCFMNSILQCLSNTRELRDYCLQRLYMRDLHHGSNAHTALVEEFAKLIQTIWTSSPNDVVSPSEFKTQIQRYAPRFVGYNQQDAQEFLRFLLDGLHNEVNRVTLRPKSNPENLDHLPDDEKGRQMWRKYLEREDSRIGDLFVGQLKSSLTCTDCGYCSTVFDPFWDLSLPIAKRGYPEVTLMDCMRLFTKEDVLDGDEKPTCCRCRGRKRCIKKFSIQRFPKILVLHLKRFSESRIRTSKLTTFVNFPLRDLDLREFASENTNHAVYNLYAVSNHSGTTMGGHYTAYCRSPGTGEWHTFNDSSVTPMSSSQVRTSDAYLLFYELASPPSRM
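USP2 core (20nM final) preincubated 30 min RT with compound, then Ub-PLA2 20nM and NBD C6-HPC 20uM final added; buffer 20mM Tris-HCl pH 8.0, 2mM CaCl2. Fluorescence Ex 460/Em 535 read at 0 and 2.5 h; normalized to NEM.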
HSD17B inhib – blocks hydroxysteroid 17-beta dehydrogenase activity. Potency, µM (top dose mostly 57.1 µM), inactives show at the top dose activity change, negative = inhibition, hits mostly inhibitors. Q99714. 75,000 compounds, 7.6% hits. recombinant HSD17B10, NADH fluorescence kinetic;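 also: the protocol describes HADH2 (HSD17B10) and not the HSD17B4 of the title; potency is read from the fitted curve at half-maximal effect; % is scaled to controls: 0 for no effect and ±100 for the full control effect; nearly all actives have a fitted effect of over 70% in size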
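Enzyme plus compound, 15 min room temperature; substrate mix added (NAD+ 1 mM, beta-hydroxybutyryl-CoA 90 uM final); plates read kinetically for NADH fluorescence. HADH2 was His-tagged, E. coli-derived, 20 nM.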
4-MU autofl – compound fluoresces in the 4-MU spectral region; AID 589; compound autofluorescence, 340/450 nm, 4-MU equivalents; hits give high values; 59,000 compounds, 11% hits; max dye-equivalent concentration, M; in the data active = max dye-equivalent concentration above about 10 nM; inconclusive = mostly about 1.1 nM to 9.6 nM
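Compounds in 100 mM Tris, pH 8.0, sat 15 min at room temperature before fluorescence was read at 340 nm excitation/450 nm emission; a per-plate six-point 4-MU standard curve converted signals to dye-equivalent concentration at each compound concentration.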
AID923 – qHTS Assay for Allosteric/Competitive Inhibitors of Caspase-1: Spectroscopic Profiling in AFC Spectral Region. compound fluorescence, AFC spectral region (405/520 nm). Potency, µM (highest dose often 57.5 µM), for the others: top-dose fluorescence increase, hits mostly activators. 75,000 compounds, 1.1% hits. AID 923, 2007; also: potency is read from the fitted curve at half-maximal effect; 0% is about no effect
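Baseline compound fluorescence (AFC region, 405 nm ex/520 nm em) taken from the intercept of kinetic reads with 50 nM caspase-1 and 5 uM Ac-WEHD-AFC; normalized to an on-plate AFC standard curve; compounds titrated up to 57 uM.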
HADH2 inhib – blocks human hydroxyacyl-CoA dehydrogenase type II | Potency, µM (top dose mostly 57.1 µM), inactives show at the highest dose activity change, negative = inhibition, usual class: inhibitors | recombinant HADH2, NADH fluorescence, beta-hydroxybutyryl-CoA | Q99714 | 73,000 compounds, 3.4% hits; also: potency is read from the fitted curve at half-maximal effect; % is scaled to controls: 0 for no effect and ±100 for the full control effect; nearly all actives have a fitted effect of over 60% in size
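Read-out: 360 nm excitation, 450 nm emission, kinetic over 4 min. Conditions: His-tagged human HADH2 20 nM, pH 9.0 Tris with Tween-20, 1 mM NAD+, 90 uM beta-hydroxybutyryl-CoA.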
A350 fluor – compounds fluorescent in Alexa 350 spectral region; Compound autofluorescence, 340/450 nm, Alexa 350 dye-equivalents; hits give high values; max dye-equivalent concentration, M; 59,000 compounds, 11% hits; AID 590; in the data active = max dye-equivalent concentration above about 10 nM; inconclusive = mostly about 1.1 nM to 9.6 nM
Starred values were filed as active, the others as inactive; i = inactive; ? = inconclusive; . = no result shown; [ ] = dose if it differs, or a comment. Unless noted, calls follow the shape of the dose curve; as a rule, active = well fitted curve in the direction sought with a large enough effect; inconclusive = small, poorly fitted or top-dose-only effect, or another doubt; inactive = no such curve, though single readings can be large; an effect the other way counts as inactive or inconclusive.

SMILES	USP2a inhib	HSD17B inhib	4-MU autofl	AID923	HADH2 inhib	A350 fluor
N=C(N)SCCCN	.	4.4%[11.4 µM]	i	5.7%[11.5 µM]	4.7%[11.4 µM]	i
CS(=O)(=O)N1CCN(C(=O)c2cc(-c3cccs3)nc3ccccc23)CC1	36.4%	25.1µM*	9.97e-07M*	2.9%	31.6µM*	9.08e-07M*
COC(=O)c1c(NC(=O)c2nn(C)cc2Cl)sc2c1CCCC2	.	.	2.43e-07M*	.	.	2.77e-07M*
O=C(C1CCN(S(=O)(=O)c2cccc3nsnc23)CC1)N1CCCc2ccccc21	25.7%	1.9%	1.26e-08M*	0.4%	-2.1%	1.18e-08M*
CCC(CC)(CC(=O)Nc1cccc(/C=C/c2nc(C3CCC3)cs2)c1)C(=O)O	.	25.1µM*	.	-1.5%	12.6µM*	.
NCCCC(N)CC(=O)NCC1NC(=O)C(CO)NC(=O)C(N)CNC(=O)C(C2CCN=C(N)N2)NC(=O)/C(=C\NC(N)=O)NC1=O (configuration not stated)	0.9%	1.9%	.	2.9%	.	.
C=CCN1C(=O)CC(C(=O)NC)SC1=Nc1ccc(C(=O)OCC)cc1 (configuration not stated)	.	.	3.42e-08M*	.	.	4.3e-08M*
NC(C(=O)O)C(O)C(=O)O (configuration not stated)	-5.9%	5.2%	.	-2.6%	.	.
CC1CN(c2nc(-c3ccccc3)nc3ccccc23)CC(C)O1 (configuration not stated)	-6.3%[7.66 µM]	?	.	-2.0%	-2.2%[11.4 µM]	.
C/C(CCN1CCCCc2nc(C)c(C)cc21)=N\O[C@@H](C)CN1CCCc2nc(C)c(C)cc21	.	-2.8%[11.4 µM]	.	3.7%[11.5 µM]	11.8%[11.4 µM]	.
Cc1ccc(S(=O)(=O)N[C@H]2COC(=O)[C@@H](C)COC(=O)[C@H](C)NC(=O)C/C=C\[C@H]2C)cc1	.	3.5%[11.4 µM]	.	-0.8%[11.5 µM]	-3.6%[11.4 µM]	.
COCC(=O)Nc1sc2c(c1C(=O)OC)CCC(C)C2 (configuration not stated)	7.9%	31.6µM*	i	1.1%	-0.3%	i
CC1CCCCN1C(=O)CSc1nnc(-c2ccc(Cl)s2)o1 (configuration not stated)	13.7%	31.6µM*	i	1.0%	-20.0%	i
Nc1ncnc2nc(N3CCN(CCO)CC3)[nH]c12	.	5.0%[11.4 µM]	i	3.5%[11.5 µM]	2.0%[11.4 µM]	i
CC(C)(C)c1ccc(O)c(CN(Cc2cc(C(C)(C)C)ccc2O)C2CCCCC2)c1	.	-2.6%[11.4 µM]	i	-2.7%[11.5 µM]	13.4%[11.4 µM]	i
Cc1cc(C)c2cc(C#N)c(SCC(=O)NCC3CCCO3)nc2c1 (configuration not stated)	11.4%	-25.9%	1.58e-08M*	0.6%	34.0%	1.59e-08M*
C/C(=N/Nc1ccc2ccccc2n1)c1ccccc1O	.	-0.7%[11.4 µM]	i	-0.9%[11.5 µM]	-2.8%[11.4 µM]	i
Cc1cccc(NC(=O)c2cc(-c3ccco3)nc3ccccc23)n1	12.8%	25.1µM*	2.19e-07M*	4.6%	?	2.15e-07M*
CCOc1ccc2[nH]c(=O)c(C(c3nnnn3Cc3ccco3)N3CCC(C)CC3)cc2c1 (configuration not stated)	243.9%	31.6µM*	1.15e-07M*	10.0%	-22.2%	1.14e-07M*
Clc1ccc2c(NC3CCC(N4CCCCC4)CC3)ccnc2c1 (configuration not stated)	.	-18.9%[11.4 µM]	i	-0.6%[11.5 µM]	22.1%[11.4 µM]	i
CCc1cc(=O)oc2cc(C)cc(O)c12	.	-5.2%	.	-2.0%	0.6%	.
Cc1ccc2cc(C)c(SCC#N)nc2c1	-6.8%	-0.5%	1.28e-08M*	0.6%	-8.3%	1.3e-08M*
CC1CN(c2nn3c(=O)c4ccccc4nc3c3ccccc23)CC(C)O1 (configuration not stated)	12.4%	-66.4%	5.79e-08M*	0.1%	-0.9%	5.05e-08M*
COCC(COCCCNC(=O)Nc1ccc(Br)cc1)OC (configuration not stated)	2.9%	12.8%	.	0.6%	0.8%	.
O=C1c2ccccc2-c2ccc(N(Cc3ccc(Br)cc3)Cc3ccc(Br)cc3)cc21	.	1.9%[11.4 µM]	i	0.0%[11.5 µM]	2.1%[11.4 µM]	i
SMILES	USP2a inhib	HSD17B inhib	4-MU autofl	AID923	HADH2 inhib	A350 fluor
Nc1nc(SCC(=O)NCC2CCCO2)n[nH]1 (configuration not stated)	-5.4%	7.9%	i	-1.8%	-17.8%	i
COc1ccc(N(CC(=O)N2CCCCC2)S(=O)(=O)c2ccccc2)c(OC)c1	4.5%	14.0%	i	-0.2%	6.9%	i
Cc1cccc(NC(=O)C2CCN(S(=O)(=O)c3cccc4nsnc34)CC2)n1	7.8%	1.6%	3.24e-08M*	0.8%	-13.0%	3.1e-08M*
COc1cc(-c2cc(C(=O)O)c3c(OC)c(OC)c(OC)cc3n2)ccc1O	3.9%	?	?	-0.5%	-12.8%	?
C[N+]1(C)C[C@@H](O)C[C@@H]1C(=O)[O-]	-9.6%[17.1 µM]	6.8%[25.6 µM]	i	1.2%[25.7 µM]	2.8%[25.6 µM]	i
COc1cc(-c2cc(C(=O)N3CCN(c4ccccn4)CC3)c3ccccc3n2)cc(OC)c1OC	23.2%	?	?	0.3%	-6.1%	?
CCCNC(=O)c1cc(S(=O)(=O)N2CCc3ccccc32)ccc1F	1.6%	1.1%	i	0.6%	-3.0%	i
CCc1ccc2c(c1)N(C[C@H](C)CN(C)C)c1ccccc1S2	.	-18.6%[11.4 µM]	i	0.6%[11.5 µM]	12.3%[11.4 µM]	i
CCc1nnc2sc(-c3ccc(NC(=O)CSc4ccc(Cl)cc4)cc3)nn12	15.3%	1.7%	1.11e-08M*	1.2%	-19.8%	1.06e-08M*
Cc1nn(C(=O)N2CCCCC2)c(C)c1CN1C(=O)c2ccccc2C1=O	-12.9%	10.8%	i	-1.4%	-1.1%	i
COCCOC(=O)C1=C(C)Nc2ncnn2C1c1ccccc1 (configuration not stated)	3.8%	8.9%	i	3.1%	-8.5%	?
Cc1nc2c(C(=O)NCc3ccc4c(c3)OCO4)c[nH]n2c(=O)c1Cl	-20.6%	31.6µM*	i	-1.3%	?	i
O=C(CCCn1c(SCC(=O)NC2CCCCC2)nc2ccccc2c1=O)NCC1CCCO1 (configuration not stated)	10.9%	15.9%	?	0.9%	11.3%	1.07e-08M*
Cc1cccc(N2CCN(C(=O)C3CCN(S(=O)(=O)c4cccc5nsnc45)CC3)CC2C)c1 (configuration not stated)	35.6%	-12.5%	2.6e-08M*	0.5%	-4.6%	2.46e-08M*
CCOc1ccc2[nH]c(=O)c(C(c3nnnn3Cc3ccco3)N3CCCC(C)C3)cc2c1 (configuration not stated)	235.8%	25.1µM*	1.33e-07M*	3.6%	?	1.34e-07M*
OCCSCc1cc(Cl)cc(Cl)c1O	.	-7.0%[11.4 µM]	i	1.0%[11.5 µM]	0.5%[11.4 µM]	i
O=C(C1CCN(S(=O)(=O)c2cccc3nsnc23)CC1)N1CCn2c1nc1ccccc12	45.2%	-10.1%	1.36e-08M*	-0.2%	?	1.36e-08M*
O=C(NCc1ccc2c(c1)OCO2)c1ccccn1	3.2%	1.3%	i	1.4%	18.7%	i
Nc1cc(N)nc(SCC(=O)NCC2CCCO2)n1 (configuration not stated)	-3.3%	5.9%	7.76e-08M*	0.8%	9.0%	8.22e-08M*
